The results in this text go back to PubChem BioAssay (EPA / NIEHS).

Molecules are shown by their SMILES. The source made the active and inactive calls. How the source made its calls, unless noted: active means hit-call score of the fitted dose curve at least 0.9, where 1 is the maximum; inactive means score below 0.9.

Read-out in assay [1]: Protein phosphatase 2A (PPP2R4), PTPA (gene 5524)
Nature of the assay: LTEA_HepaRG_PPP2R4: Life Technologies and Expression Analysis (LTEA) Assay for Protein phosphatase 2A (PPP2R4) using HepaRG (AID 2283522). The settings on record: mRNA level, 48 h; actives raise or lower the signal. In a few lines: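 HepaRG, 48 h exposure, 8-pt half-log series from 100 uM, 0.5% DMSO vehicle, duplicates. Readout: PPP2R4 mRNA, Fluidigm qRT-PCR, housekeeping-normalized. Bidirectional curve fit vs DMSO baseline.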

Read-out in assay [2]: Phosphatase and tensin (PTEN), PTEN (gene 5728)
Nature of the assay: LTEA_HepaRG_PTEN: Life Technologies and Expression Analysis (LTEA) Assay for Phosphatase and tensin (PTEN) using HepaRG (AID 2283523). The settings on record: mRNA level, 48 h; actives raise or lower the signal. In a few lines:
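Expression of PTEN is quantified in the human liver line HepaRG following two days of dosing (top concentration 100 uM, half-log dilutions, 0.5% DMSO). Values derive from bidirectional curve fitting relative to DMSO controls.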

Read-out in assay [3]: solute carrier (SLC22A1), SLC22A1 (gene 6580)
Nature of the assay: LTEA_HepaRG_SLC22A1: Life Technologies and Expression Analysis (LTEA) Assay for solute carrier (SLC22A1) using HepaRG (AID 2283524). The settings on record: mRNA level, 48 h; actives raise or lower the signal. In short, it runs like this: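 Transcript induction or suppression of SLC22A1 in human HepaRG cultures is scored after 48 h chemical treatment, with DMSO (0.5%) as baseline for bidirectional fitting. Concentrations span eight half-log points topping at 100 uM.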

Read-out in assay [4]: Pyruvate Dehydrogenase Kinase 4 (PDK4), PDK4 (gene 5166)
Nature of the assay: LTEA_HepaRG_PDK4: Life Technologies and Expression Analysis (LTEA) Assay for Pyruvate Dehydrogenase Kinase 4 (PDK4) using HepaRG (AID 2283525). The settings on record: mRNA level, 48 h; actives raise or lower the signal. In a few lines: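 Eight-point, half-log concentration series (max 100 uM, 0.5% DMSO) applied to differentiated HepaRG cells for 48 h in duplicate. Endpoint: PDK4 mRNA induction or repression by qRT-PCR against DMSO baseline.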

Read-out in assay [5]: NAD(P)H dehydrogenase [quinone] 1 (NQO1), NQO1 (gene 1728)
Nature of the assay: LTEA_HepaRG_NQO1: Life Technologies and Expression Analysis (LTEA) Assay for NAD(P)H dehydrogenase [quinone] 1 (NQO1) using HepaRG (AID 2283526). The settings on record: mRNA level, 48 h; actives raise or lower the signal. In short, it runs like this:
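qRT-PCR read-out (Fluidigm TaqMan), normalized to three housekeeping genes, after 48 h chemical exposure of HepaRG cells. Concentrations: eight points, top 100 uM, half-log steps, 0.5% DMSO vehicle. Gain or loss of signal fitted relative to DMSO.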

Read-out in assay [6]: Nuclear factor erythroid 2-related factor 2 (Homo sapiens) (UniProt Q16236)
Nature of the assay: LTEA_HepaRG_NFE2L2: Life Technologies and Expression Analysis (LTEA) Assay for Nuclear factor erythroid 2-related factor 2 (NFE2L2) Transcription Factor using HepaRG (AID 2283527). The following applies: mRNA level, 48 h; actives raise or lower the signal. In a few lines:
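Human liver HepaRG line treated in duplicate for 48 h with an eight-point series topping at 100 uM. Gene expression of NFE2L2 by qRT-PCR, bidirectionally fitted against the vehicle control.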

Read-out in assay [7]: succinate dehydrogenase complex iron sulfur subunit B (SDHB), SDHB (gene 6390)
Kind of assay: LTEA_HepaRG_SDHB: Life Technologies and Expression Analysis (LTEA) Assay for succinate dehydrogenase complex iron sulfur subunit B (SDHB) using HepaRG (AID 2283528). The following applies: mRNA level, 48 h; actives raise or lower the signal. In short, it runs like this:
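HepaRG, 48 h exposure, 8-pt half-log series from 100 uM in 0.5% DMSO, duplicates. Readout: SDHB mRNA by Fluidigm qRT-PCR vs housekeeping genes; bidirectional fit relative to DMSO.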

Read-out in assay [8]: Signal transducer and activator of transcription 3 (Homo sapiens) (UniProt P40763)
Kind of assay: LTEA_HepaRG_STAT3: Life Technologies and Expression Analysis (LTEA) Assay for Signal transducer and activator of transcription (STAT3) using HepaRG (AID 2283529). The settings on record: mRNA level, 48 h; actives raise or lower the signal. In a few lines: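 In this transcriptional endpoint, HepaRG cultures receive test chemicals at up to 100 uM for 48 h, tested in duplicate. STAT3 mRNA is normalized to ACTB, GAPDH and POLR2A.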

Read-out in assay [9]: solute carrier (SLCO1B1), SLCO1B1 (gene 10599)
Nature of the assay: LTEA_HepaRG_SLCO1B1: Life Technologies and Expression Analysis (LTEA) Assay for solute carrier (SLCO1B1) using HepaRG (AID 2283530). The following applies: mRNA level, 48 h; actives raise or lower the signal. In short, it runs like this:
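SLCO1B1 transcript levels were quantified by TaqMan qRT-PCR using three housekeeping genes for normalization. This followed 48 h chemical exposure (100 uM top, half-log, 8 points, 0.5% DMSO) of HepaRG liver cells, with gain or loss fitted relative to DMSO.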

Read-out in assay [10]: sulfotransferase 2A1 (SULT2A1), SULT2A1 (gene 6822)
Kind of assay: LTEA_HepaRG_SULT2A1: Life Technologies and Expression Analysis (LTEA) Assay for sulfotransferase 2A1 (SULT2A1) using HepaRG (AID 2283531). The settings on record: mRNA level, 48 h; actives raise or lower the signal. In short, it runs like this: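 Expression change of SULT2A1, by qRT-PCR with three housekeeping-gene normalization, was scored bidirectionally versus DMSO. Cells: differentiated HepaRG, dosed in duplicate for 48 h across 8 points, highest 100 µM, half-log dilution, 0.5% DMSO.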

Read-out in assay [11]: Transforming Growth Factor (TGFA), TGFA (gene 7039)
Kind of assay: LTEA_HepaRG_TGFA: Life Technologies and Expression Analysis (LTEA) Assay for Transforming Growth Factor (TGFA) using HepaRG (AID 2283532). The settings on record: mRNA level, 48 h; actives raise or lower the signal. In a few lines: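 Gene expression of TGFA was quantified by qRT-PCR after human HepaRG cells were treated for 48 h with test chemicals (eight concentrations, highest 100 uM, 0.5% DMSO). Activity in either direction was fitted relative to DMSO.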

Read-out in assay [12]: Transforming Growth Factor (TGFB1), TGFB1 (gene 7040)
Kind of assay: LTEA_HepaRG_TGFB1: Life Technologies and Expression Analysis (LTEA) Assay for Transforming Growth Factor (TGFB1) Transporter using HepaRG (AID 2283533). The following applies: mRNA level, 48 h; actives raise or lower the signal. In short, it runs like this: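 TGFB1 transcript measured by qRT-PCR with normalisation to three housekeeping genes (ACTB, GAPDH, POLR2A); human HepaRG line treated in duplicate for 48 hr with an 8-point series topping at 100 uM, 0.5% DMSO vehicle, bidirectionally fitted.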

Read-out in assay [13]: TIMP1, TIMP1 (gene 7076)
Kind of assay: LTEA_HepaRG_TIMP1: Life Technologies and Expression Analysis (LTEA) Assay for TIMP1 using HepaRG (AID 2283534). The following applies: mRNA level, 48 h; actives raise or lower the signal. In short, it runs like this:
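Bidirectional change in TIMP1 transcript versus 0.5% DMSO, measured by TaqMan qRT-PCR with three housekeeping genes for normalization. HepaRG human liver cells dosed 48 h in duplicate, top concentration 100 uM with half-log dilutions.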

Read-out in assay [14]: Tumor necrosis factor receptor 1 (TNFRSF1A), TNFRSF1A (gene 7132)
Kind of assay: LTEA_HepaRG_TNFRSF1A: Life Technologies and Expression Analysis (LTEA) Assay for Tumor necrosis factor receptor 1 (TNFRSF1A) using HepaRG (AID 2283535). The settings on record: mRNA level, 48 h; actives raise or lower the signal. In a few lines: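 mRNA measured by qRT-PCR (TaqMan, Fluidigm arrays) against ACTB/GAPDH/POLR2A housekeepers after 48 h chemical exposure of HepaRG cells. Top concentration 100 uM, half-log 8-point series, duplicates; vehicle 0.5% DMSO, both fit directions.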

Read-out in assay [15]: Thyroid Hormone Responsive (THRSP), THRSP (gene 7069)
Kind of assay: LTEA_HepaRG_THRSP: Life Technologies and Expression Analysis (LTEA) Assay for Thyroid Hormone Responsive (THRSP) using HepaRG (AID 2283536). The following applies: mRNA level, 48 h; actives raise or lower the signal. In short, it runs like this:
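Cell model: human HepaRG, approx. 100,000 cells/well, 0.5% DMSO vehicle. Exposure lasts 48 h; phenobarbital 1 mM serves as induction positive control. Gene expression is measured by qRT-PCR against three endogenous control genes.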

Read-out in assay [16]: Cellular tumor antigen p53 (Homo sapiens) (UniProt P04637)
Nature of the assay: LTEA_HepaRG_TP53: Life Technologies and Expression Analysis (LTEA) Assay for Tumor Protein P53 (TP53) using HepaRG (AID 2283537). The settings on record: mRNA level, 48 h; actives raise or lower the signal. In a few lines:
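HepaRG, 48 h exposure, top 100 uM, half-log 8-point, 0.5% DMSO vehicle, duplicates. Read: TP53 mRNA by TaqMan qRT-PCR, normalised to ACTB/GAPDH/POLR2A; bidirectional fit vs DMSO.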

Read-out in assay [17]: UDP glucuronosyltransferase (UGT1A1), UGT1A1 (gene 54658)
Nature of the assay: LTEA_HepaRG_UGT1A1: Life Technologies and Expression Analysis (LTEA) Assay for UDP glucuronosyltransferase (UGT1A1) using HepaRG (AID 2283538). The settings on record: mRNA level, 48 h; actives raise or lower the signal. In a few lines:
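HepaRG, 48 h chemical exposure (top 100 uM, half-log 8-pt, 0.5% DMSO vehicle), duplicate wells; qRT-PCR (TaqMan, Fluidigm array) for UGT1A1 mRNA, housekeeping-normalized; bidirectional curve fit vs DMSO baseline.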

Read-out in assay [18]: UDP glucuronosyltransferase (UGT1A6), UGT1A6 (gene 54578)
Kind of assay: LTEA_HepaRG_UGT1A6: Life Technologies and Expression Analysis (LTEA) Assay for UDP glucuronosyltransferase (UGT1A6) using HepaRG (AID 2283539). The following applies: mRNA level, 48 h; actives raise or lower the signal. In short, it runs like this:
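Expression was quantified by TaqMan qRT-PCR on Fluidigm arrays with ACTB/GAPDH/POLR2A normalization and bidirectional fitting against 0.5% DMSO. HepaRG cells (~100,000/well) were treated in duplicate for 48 h at eight half-log concentrations up to 100 uM in serum-free induction medium.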

Read-out in assay [19]: X-box binding protein 1 (XBP1), XBP1 (gene 7494)
Nature of the assay: LTEA_HepaRG_XBP1: Life Technologies and Expression Analysis (LTEA) Assay for X-box binding protein 1 (XBP1) using HepaRG (AID 2283540). The following applies: mRNA level, 48 h; actives raise or lower the signal. In a few lines: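 XBP1 transcript by qRT-PCR (housekeeping-normalized: ACTB, GAPDH, POLR2A) after 48 h chemical treatment of HepaRG cells, 8-point half-log series topping at 100 uM, vehicle 0.5% DMSO. Gain and loss of signal fitted relative to DMSO.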

Assay [20] in a line: LTEA_HepaRG_LDH_cytotoxicity: Cytotoxicity Assessment in the Life Technologies and Expression Analysis (LTEA) Assay (AID 2283563; active means hit-call score of the fitted dose curve at least 0.9, where 1 is the maximum). In short, it runs like this: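 LDH release into culture medium read after 48 h chemical treatment of HepaRG cells. Duplicate wells, eight-point half-log series topping at 100 uM, 0.5% DMSO vehicle and baseline.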

Chain of Signal transducer and activator of transcription 3 (Homo sapiens) (P40763 whole entry, looked up): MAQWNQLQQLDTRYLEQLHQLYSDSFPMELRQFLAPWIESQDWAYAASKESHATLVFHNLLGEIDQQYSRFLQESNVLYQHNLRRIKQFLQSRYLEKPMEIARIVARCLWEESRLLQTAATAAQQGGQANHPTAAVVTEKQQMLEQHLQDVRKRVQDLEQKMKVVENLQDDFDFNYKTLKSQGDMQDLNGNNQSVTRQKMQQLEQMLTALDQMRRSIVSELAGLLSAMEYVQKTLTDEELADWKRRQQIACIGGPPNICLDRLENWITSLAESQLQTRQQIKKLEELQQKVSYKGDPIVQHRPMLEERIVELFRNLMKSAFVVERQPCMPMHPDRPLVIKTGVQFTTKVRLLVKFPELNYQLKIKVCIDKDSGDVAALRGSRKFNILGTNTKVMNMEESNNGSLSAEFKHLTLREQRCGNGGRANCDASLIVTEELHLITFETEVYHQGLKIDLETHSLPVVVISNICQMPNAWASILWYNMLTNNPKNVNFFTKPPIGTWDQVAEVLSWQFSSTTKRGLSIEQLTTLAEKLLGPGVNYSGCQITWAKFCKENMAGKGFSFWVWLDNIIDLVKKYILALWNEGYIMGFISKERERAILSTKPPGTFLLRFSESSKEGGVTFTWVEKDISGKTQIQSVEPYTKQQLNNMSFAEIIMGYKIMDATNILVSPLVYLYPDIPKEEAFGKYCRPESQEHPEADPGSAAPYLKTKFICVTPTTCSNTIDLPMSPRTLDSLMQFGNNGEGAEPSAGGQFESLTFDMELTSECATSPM
Chain of Cellular tumor antigen p53 (Homo sapiens) (P04637 whole entry, looked up): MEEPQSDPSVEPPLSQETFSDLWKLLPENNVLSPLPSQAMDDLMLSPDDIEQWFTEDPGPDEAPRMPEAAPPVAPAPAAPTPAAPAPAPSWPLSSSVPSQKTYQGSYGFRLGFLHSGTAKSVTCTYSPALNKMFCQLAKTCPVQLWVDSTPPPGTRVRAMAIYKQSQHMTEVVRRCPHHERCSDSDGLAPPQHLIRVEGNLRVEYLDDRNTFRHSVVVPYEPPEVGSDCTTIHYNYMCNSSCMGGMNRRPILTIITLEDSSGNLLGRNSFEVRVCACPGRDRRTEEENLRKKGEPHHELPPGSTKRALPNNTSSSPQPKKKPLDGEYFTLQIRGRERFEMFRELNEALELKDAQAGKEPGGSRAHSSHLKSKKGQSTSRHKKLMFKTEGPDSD
Chain of Nuclear factor erythroid 2-related factor 2 (Homo sapiens) (Q16236 whole entry, looked up): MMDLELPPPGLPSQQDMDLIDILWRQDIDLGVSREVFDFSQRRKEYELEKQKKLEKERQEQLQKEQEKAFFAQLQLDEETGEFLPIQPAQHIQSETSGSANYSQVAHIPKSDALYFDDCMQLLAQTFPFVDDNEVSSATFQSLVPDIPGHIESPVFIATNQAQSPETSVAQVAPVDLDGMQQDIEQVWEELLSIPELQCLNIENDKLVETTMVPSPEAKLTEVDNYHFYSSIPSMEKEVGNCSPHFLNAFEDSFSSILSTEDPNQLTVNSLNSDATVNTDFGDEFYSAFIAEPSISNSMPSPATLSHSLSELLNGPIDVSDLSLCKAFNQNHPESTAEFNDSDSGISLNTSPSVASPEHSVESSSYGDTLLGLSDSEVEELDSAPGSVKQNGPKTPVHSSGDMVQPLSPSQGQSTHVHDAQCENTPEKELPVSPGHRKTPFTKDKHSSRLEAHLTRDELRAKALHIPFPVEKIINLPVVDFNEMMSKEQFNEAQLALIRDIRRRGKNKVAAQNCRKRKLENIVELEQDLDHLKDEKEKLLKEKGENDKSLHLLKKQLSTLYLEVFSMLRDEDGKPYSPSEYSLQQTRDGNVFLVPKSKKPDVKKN

For `CCCOc1nn(C(=O)NS(=O)(=O)c2ccccc2C(=O)OC)c(=O)n1C`, the result in assay [1], in assay [2], in [3], in [4], in [5] and in assay [6] was inactive. The molecule was called inactive in assay [7], in assay [8], in [9], in assay [10], in assay [11] and in assay [12]. Moreover, the result in assay [13], in assay [14], in assay [15], in [16], in assay [17] and in [18] was inactive. Besides, the result in assay [19] and in assay [20] was inactive.

Regarding `Nc1nc(N)nc(NC2CC2)n1`, the molecule was classed as inactive in [1], in assay [2], in assay [3], in assay [4], in assay [5] and in assay [6]. In addition, the call in [7], in assay [8], in [9], in assay [10], in assay [11] and in [12] was inactive. In addition, the molecule was classed as inactive in assay [13], in assay [14], in [15], in assay [16], in assay [17] and in assay [18]. Also, the molecule was called inactive in assay [19] and in [20].

For the molecule `CCc1cccc(C)c1N(C(=O)CCl)C(C)COC` (stereo not given), the outcome in assay [1], in [2], in assay [3], in assay [4], in assay [5] and in assay [6] was inactive. For the same molecule, the call in [7], in assay [8], in [9], in assay [10], in [11] and in [12] was inactive. For the same molecule, the call in assay [13], in assay [14], in assay [15], in [16], in [18] and in assay [19] was inactive. The molecule was called inactive in assay [20]. Moreover, in [17], the half-maximal activity concentration (AC50) (in general, the concentration giving half of the maximal activity seen) is 20.5 µM (active).
